RORgamma inh = ROR gamma (mouse) transcription inhibition. Drosophila S2 Gal4-RORgamma UAS-luciferase reporter, 20 h. 5.4% of 310,000 active. P51450. Potency, µM (series often up to 53.6 µM), inactives show top-dose activity change, negative = inhibition, usual class: inhibitors; note: potency is the fitted concentration of half-maximal effect; % is set by controls: 0 for no effect and ±100 for the full control effect; nearly all actives have a fitted effect of over 60% in size
Target sequence (P51450 whole entry, looked up, the tested form may be a part): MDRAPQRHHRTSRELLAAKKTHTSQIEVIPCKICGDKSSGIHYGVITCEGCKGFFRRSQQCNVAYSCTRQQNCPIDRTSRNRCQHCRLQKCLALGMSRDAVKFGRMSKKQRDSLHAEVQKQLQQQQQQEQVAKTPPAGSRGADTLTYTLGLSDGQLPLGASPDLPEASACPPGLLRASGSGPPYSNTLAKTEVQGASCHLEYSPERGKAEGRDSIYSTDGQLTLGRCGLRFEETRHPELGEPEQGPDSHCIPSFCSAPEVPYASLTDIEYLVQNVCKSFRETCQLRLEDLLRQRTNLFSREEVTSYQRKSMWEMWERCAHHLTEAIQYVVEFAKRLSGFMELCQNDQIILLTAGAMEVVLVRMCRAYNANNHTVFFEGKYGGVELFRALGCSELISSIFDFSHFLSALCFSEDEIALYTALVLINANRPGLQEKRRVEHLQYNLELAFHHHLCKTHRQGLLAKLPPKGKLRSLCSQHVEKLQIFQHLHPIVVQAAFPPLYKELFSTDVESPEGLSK
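Drosophila Schneider cells stably carrying a metallothionein-driven Gal4 DBD–ROR gamma fusion and a UAS-Photinus luciferase reporter were exposed to compound for 1 hr, then induced with copper sulfate (700 uM final) for 20 hr at ambient temperature before luminescence reading.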
SW480 rereplic = induces DNA re-replication in SW480 colon adenocarcinoma cells | SW480 DNA re-replication, Hoechst DNA content imaging, 48 h | Potency, µM (titrated, usually from 46.1 µM), for inactives: at the highest dose re-replication activation, usual class: activators | 1.8% of 340,000 active; note: potency is the fitted concentration of half-maximal effect; % of control where 0% means no effect; nearly all actives have a fitted effect of over 55% in size
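Hoechst fluorescence of nuclei (405 nm excitation, 500-530 nm emission) measured by plate-scanning imager after 48 hr compound exposure at 37 C; re-replication scored as increased number of nuclei with elevated intensity.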
IL1B secr inh = inflammasome signaling inhibition, IL-1 beta readout; THP-1 LPS/ATP IL-1B secretion, AlphaLISA, 16 h; stronger effect = lower value; activity change, % at 57.5 µM; 4.7% of 360,000 active; AID 743279; in the data active = activity change below about -50%; inconclusive = mostly about -30% to -49%; note: % is set by controls: 0 for no effect and ±100 for the full control effect
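THP-1 cells pretreated 1 hr with compounds (up to 57.5 uM final), then stimulated with LPS (250 ng/mL final) plus ATP (1.25 mM final); secreted IL-1B measured by AlphaLISA after 16 hr, decreased signal indicating inhibition.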
Gal4-VP16 FLuc = counter-screen for ROR gamma inhibitors: Gal4-VP16 reporter; Drosophila S2 Gal4-VP16 UAS-luciferase, luminescence, 20 h; Potency, µM (titrated, usually from 53.6 µM), for inactives: at the top dose activity, negative = inhibition, usual class: inhibitors; 3.5% of 310,000 active;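 note: Gal4-VP16 expression switched on by copper sulfate through the metallothionein promoter; potency is the fitted concentration of half-maximal effect; % is set by controls: 0 for no effect and ±100 for the full control effect; nearly all actives have a fitted effect of over 50% in size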
MCF10A rereplic = inducers of DNA re-replication in MCF 10A breast cells. MCF 10A DNA re-replication, Hoechst nuclear intensity, 48 h. Potency, µM (doses to about 46.1 µM), without a hit: top-dose activity, positive = re-replication, most hits filed as activators. 2.9% of 350,000 active. AID 624296; note: potency is the fitted concentration of half-maximal effect; % of control where 0% means no effect; nearly all actives have a fitted effect of over 50% in size
Starred values were filed as active, the others as inactive; [ ] = remark or other dose. Only some compounds are listed: those with a hit (about 11% of all), similar ones and a draw of the others. Unless noted, calls come from the whole dose curve; as a rule, active = well fitted curve in the direction sought with a large enough effect; inconclusive = small, poorly fitted or top-dose-only effect, or another doubt; inactive = no such curve, though single readings can be large; an effect the other way counts as inactive or inconclusive.

Screening O=C(COc1ccc(Cl)cc1Cl)N/N=C/c1ccc[nH]1 returned RORgamma inh 2.82µM*, SW480 rereplic -0.2%, IL1B secr inh -8.2, Gal4-VP16 FLuc 4.47µM* and MCF10A rereplic 11.6µM*.
For CCOC(=O)c1cnc2c(C)c(Cl)ccc2c1Nc1ccc(S(=O)(=O)Nc2ncccn2)cc1 the results were RORgamma inh 27.2%, SW480 rereplic -0.4%, Gal4-VP16 FLuc -9.8% and MCF10A rereplic 2.5%.
`CCCCOc1cccc(OCC(=O)Nc2nc3ccccc3[nH]2)c1` gave RORgamma inh 15.8µM*, IL1B secr inh 0.6, Gal4-VP16 FLuc inconclusive and MCF10A rereplic 29.6%.
Screening CC(C)(C)NC(=O)CCN(/N=C/c1ccc([N+](=O)[O-])o1)C1=NS(=O)(=O)c2ccccc21 returned RORgamma inh -17.2%, SW480 rereplic 13µM*, IL1B secr inh 7.5, Gal4-VP16 FLuc -20.7% and MCF10A rereplic 23.1µM*.
CSc1ccc(CN2CCC(C)(Oc3cccc(Cl)c3)C2)cc1 (configuration not stated) was read as IL1B secr inh 7.9.
Screening CCN(CC)S(=O)(=O)c1ccc(N2CCCC2)c(NC(=O)CSCc2c(C)noc2C)c1 returned IL1B secr inh -16.3.
For CC(C)C[C@@H](CN1CCC[C@H]1CN1C(=O)C(=O)NC[C@@H]1Cc1ccccc1)N1C[C@H](Cc2ccccc2)N(CCc2ccccc2)C(=O)C1=O the results were IL1B secr inh -77.4*.
For COc1ccc(/C=N/Nc2cc(C)nc(-n3nc(C)cc3C)n2)cc1 the results were RORgamma inh 0.316µM*, SW480 rereplic inconclusive, IL1B secr inh -99.4*, Gal4-VP16 FLuc 0.355µM* and MCF10A rereplic inconclusive.
For COC(=O)C[C@@H]1C=C[C@@H](NC(=O)CN(C)C)[C@@H](CO)O1 the results were IL1B secr inh 18.7.
For S=C(NCc1cccnc1)Nc1ccc(Cl)c(Cl)c1 the results were RORgamma inh inconclusive, SW480 rereplic -11.2%, IL1B secr inh -57.7*, Gal4-VP16 FLuc inconclusive and MCF10A rereplic -6.4%.
`COC(=O)c1c(C)oc2ccc(N(C(=O)c3ccncc3)S(=O)(=O)c3ccccc3)cc12` gave RORgamma inh -27.1%, SW480 rereplic -3.2%, IL1B secr inh 0.0, Gal4-VP16 FLuc inconclusive and MCF10A rereplic 26.5%.
For NC(=O)CNc1ncc(C(F)(F)F)cc1Cl the results were RORgamma inh -5.3%, SW480 rereplic -21.9%, IL1B secr inh 14.9, Gal4-VP16 FLuc -9.4% and MCF10A rereplic 1.5%.
CN(Cc1ccccc1)CC(O)COc1ccc(CNCc2cccnc2)cc1 (configuration not stated) was read as RORgamma inh 9.0%, SW480 rereplic 21.2%, IL1B secr inh -13.6, Gal4-VP16 FLuc -1.2% and MCF10A rereplic inconclusive.
Screening Cc1ccc2nc(N3CCN(C(=O)c4ccccc4F)CC3)c(C#N)cc2c1 returned SW480 rereplic 26.5%, IL1B secr inh -4.0 and MCF10A rereplic 11.6µM*.
O=C(O)c1cc(-c2ccccc2)nc2nc(N3CCCCC3)sc12 was read as RORgamma inh 15.9% and Gal4-VP16 FLuc -2.2%.
`C[N+]1(C)C[C@@H](O)C[C@@H]1C(=O)[O-]` gave RORgamma inh -12.3%[16.9 µM] and Gal4-VP16 FLuc -9.9%[17 µM].
For O=C(c1ccncc1)N1CCC[C@@]2(CCN(Cc3ccncc3)C2)C1 the results were RORgamma inh -6.6% and Gal4-VP16 FLuc -2.3%.
For Cc1cc(C)c2sc(N(CCCN(C)C)C(=O)c3ccc(S(=O)(=O)N(C)Cc4ccccc4)cc3)nc2c1 the results were SW480 rereplic inconclusive, IL1B secr inh -110.2* and MCF10A rereplic inconclusive.
For COc1ccc(OC)c(C(C)NC(=S)NC2CCCCC2)c1 (configuration not stated) the results were RORgamma inh 3.98µM*, SW480 rereplic -16.4%, IL1B secr inh -6.9, Gal4-VP16 FLuc 3.98µM* and MCF10A rereplic 1.1%.
Screening O=C(OCCC12CC3CC(CC(C3)C1)C2)c1ccc(NCc2cc(O)ccc2O)cc1 returned SW480 rereplic inconclusive, IL1B secr inh -120.6* and MCF10A rereplic inconclusive.
COc1ccccc1N1CCN(C(=O)/C=C/c2ccc(C)cc2)CC1 was read as RORgamma inh 1.6%, SW480 rereplic 3.3%, IL1B secr inh 7.8, Gal4-VP16 FLuc 3.3% and MCF10A rereplic 23.1µM*.
Screening O=C(NCCN1CCC(n2c(=O)[nH]c3ccccc32)CC1)c1cccc2c1-c1ccccc1C2=O returned IL1B secr inh -95.3*.
`COc1cccc(C2=NOC(C(=O)NCc3ccc(F)cc3)C2)c1` (configuration not stated) gave RORgamma inh -7.1%, SW480 rereplic -8.2%, IL1B secr inh 0.0, Gal4-VP16 FLuc 8.4% and MCF10A rereplic 0.731µM*.
CCC(C)NCCCOc1ccc(Cl)cc1C(C)(C)C (configuration not stated) was read as RORgamma inh -17.8%, SW480 rereplic -10.9%, IL1B secr inh -8.5, Gal4-VP16 FLuc -2.3% and MCF10A rereplic inconclusive.
Cc1cccc(NC(=S)Nc2cccc3ccccc23)c1 was read as RORgamma inh 7.08µM*, SW480 rereplic -3.0%, IL1B secr inh 20.1, Gal4-VP16 FLuc 8.91µM* and MCF10A rereplic -0.6%.
For COc1cc(NC(=O)c2cccc(Cl)c2)c(OC)cc1NC(=O)CN1CCOCC1 the results were RORgamma inh -7.2%, SW480 rereplic -3.3%, IL1B secr inh -21.0, Gal4-VP16 FLuc 1.3% and MCF10A rereplic inconclusive.
For CN(C)c1ccc(/C=N/NC(=O)c2ccc(Cl)cc2)cc1 the results were RORgamma inh 8.91µM*, SW480 rereplic -5.8%, IL1B secr inh 6.3, Gal4-VP16 FLuc -10.0% and MCF10A rereplic inconclusive.
`CCc1cc2c(=O)n(Cc3ccco3)c(SCC(=O)N(C)C3CCS(=O)(=O)C3)nc2s1` (configuration not stated) gave RORgamma inh 10µM*, SW480 rereplic -0.8%, IL1B secr inh 29.5, Gal4-VP16 FLuc inconclusive and MCF10A rereplic 13.8%.
`O=C(CNC(=O)c1cc(S(=O)(=O)N2CCCCC2)ccc1N1CCOCC1)Nc1ccc(F)c(F)c1` gave SW480 rereplic 0.8%, IL1B secr inh -3.8 and MCF10A rereplic -0.2%.
CCC(=O)N1CCCC(C(=O)c2ccc(-c3ccccc3)cc2)C1 (configuration not stated) was read as RORgamma inh inconclusive, SW480 rereplic -10.9%[9.22 µM], IL1B secr inh -68.1*, Gal4-VP16 FLuc -8.9% and MCF10A rereplic 2.5%.
Cc1ccc(Cn2c(N3CCN(CCO)CC3)nc3c2c(=O)n(C)c(=O)n3C)cc1 was read as RORgamma inh 14.4%, SW480 rereplic 3.4%, IL1B secr inh -52.0*, Gal4-VP16 FLuc 3.3% and MCF10A rereplic -0.1%.
Screening COc1ccc2cc(C3=CC(=O)CCC3)ccc2c1 returned SW480 rereplic -2.4%, IL1B secr inh -11.1 and MCF10A rereplic 3.8%.
